Our source for the AC50 and outcome values is PubChem BioAssay (EPA / NIEHS).

Where “and” joins values, the source holds several entries; their conditions need not be identical. Equal values may be shown once. A structure can be active in one record and inactive in another. Calls of active or inactive are those of the source. Rule for the calls: active = hit-call score of the fitted dose curve at least 0.9, where 1 is the maximum; inactive = score below 0.9.

Read-out in the assay: Interferon-inducible T-cell alpha chemoattractant (ITAC), CXCL11 (gene 6373)
The assay is described as follows: BSK_hDFCGF_ITAC: BioMAP Diversity Plus: hDFCGF Assay for Interferon-inducible T-cell alpha chemoattractant (ITAC) Biomarker Activity (AID 2284251). The following applies: primary human foreskin fibroblasts. How it is done: BSK_hDFCGF is a cell-based, multiplexed-readout assay that uses foreskin fibroblast, a human skin primary cell, with measurements taken at 24 hours after chemical dosing in a 96-well plate.BSK_hDFCGF_ITAC is an assay component measured in the BSK_hDFCGF assay. It measures I-TAC antibody related to regulation of gene expression using ELISA technology.Data from the assay component BSK_hDFCGF_ITAC was analyzed at the endpoint, BSK_hDFCGF_ITAC, in the positive analysis fitting direction relative to DMSO as the negative control and baseline of activity. Using a type of binding reporter, gain or loss-of-signal activity can be used to understand protein changes. To generalize the intended target to other relatable targets, this assay endpoint is annotated to the 'cytokine' intended target family, where the subfamily is 'chemotactic factor'.
The levels of cell surface (or secreted, indicated by the prefix "s") biomarker endpoints were measured by ELISA. Overt cytotoxicity to cells in confluent adherent cultures (all systems other than the BT system) was assessed by measuring total protein levels using sulforhodamine B (SRB) staining in parallel cultures at the time of biomarker measurements, indicated as SRB endpoints. For proliferation assays for adherent cell types, individual cell types are cultured at sub-confluence and relative cell numbers quantified by SRB staining at time points optimized for each system (48 h: 3C and CASM3C systems; 72 h: BT and HDF3CGF systems; 96 h: SAg system). SRB was performed by staining cells with 0.1% SRB after fixation with 10% TCA and reading wells at 560 nm.Viability and proliferation of PBMC (T cells) was quantified by Alamar Blue reduction for the SAg and BT systems. For PBMC viability (referred to as PBMC Cytotoxicity within the assay endpoint names), cells were plated (75,000/well in a 96-well plate) and then chemical samples added for 1 h before addition of activators, SEB and TSST-1 (20 ng/mL final concentration each). Cells were incubated for 90 h. Then, Alamar Blue (20 uL/well) (Invitrogen, Cat DAL1100) was added for 6 h, and the plates were read with a fluorescence microplate reader at 546/580 nm (excitation/emission). For PBMC proliferation, cells were plated and activated as above but incubated for only 16 h prior to addition of Alamar Blue. Plates were read after 6 h.
As usually defined, the AC50 is the concentration giving half of the maximal activity seen. Turning to `O=C(O)C(F)(F)C(F)(F)C(F)(F)C(F)(F)C(F)(F)C(F)(F)C(F)(F)C(F)F`, the AC50 was 12.9 µM (active) and the outcome was inactive.

Take `O=S(=O)(O)C(F)(F)C(F)(F)OC(F)(F)C(F)(F)F`: the result was inactive.

For the compound `CC(=O)c1ccc(C)cc1`, the outcome was inactive.

Consider `CC(C)(CO)CO`, for which the outcome was inactive.

On to `O=C(O)C(F)(F)OC(F)(F)C(F)(F)OC(F)(F)C(F)(F)C(F)(F)C(F)(F)F`, for which the AC50 is 10.9 µM (active) and 17.6 µM (active).

With `CCCCN(CCO)CCO`, the outcome was inactive.

As for `c1ccc(OCCOc2ccccc2)cc1`, the result was inactive.

Consider `CCCO[Si](OCCC)(OCCC)OCCC`, for which the result was inactive.

Take `C=C(F)C(=O)OC(C(F)(F)F)C(F)(F)F`: the outcome was inactive.

As to `CCn1cc(C(=O)O)c(=O)c2ccc(C)nc21`, the result was inactive.

For the compound `CC(C)CCCC(C)(C)O`, the outcome was inactive.

Take `OCC(F)(OC(F)(F)C(F)(OC(F)(F)C(F)(F)C(F)(F)F)C(F)(F)F)C(F)(F)F` (centres undefined): the half-maximal activity concentration (AC50) was 2.4 µM (active) and 2.03 µM (active).

As to `C=C(C)C(=O)OCCC(F)(F)C(F)(F)C(F)(F)C(F)(F)C(F)(F)C(F)(F)C(F)(F)C(F)(F)F`, the result was inactive.
